AC50 and outcome data for 13 molecules are collected here from PubChem BioAssay (EPA / NIEHS).

Records with an inconclusive call do not appear. Calls of active or inactive are those of the source. How the source made its calls, unless noted: active means hit-call score of the fitted dose curve at least 0.9, where 1 is the maximum; inconclusive means response in the unintended direction; inactive means score below 0.9.

The test system of assay [1] is Thyroperoxidase (TPO), gene 54314. The assay is described as follows: CCTE_Simmons_AUR_rTPO: CCTE's Amplex UltraRed Assay for Thyroperoxidase (TPO) Inhibition, Simmons Lab (AID 2283662).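 On AC50: potency for loss of signal meaning inhibition of peroxidase activity.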 Put shortly: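 Rat thyroid microsomes (5 ug protein) were incubated with test compound (8 concentrations, 5 nM–87.5 uM final, 0.5% DMSO), 25 uM Amplex UltraRed and 300 uM H2O2 in 200 mM phosphate buffer for 30 min at 37C in the dark; fluorescence read at 544/590 nm.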

A short description of assay [2]: Tanguay_ZF_120hpf_SOMI_legacy: (Legacy) Oregon State University Tanguay Lab 120 Hour Post-fertilization zebrafish Assay for Somite Malformation (AID 2283647). Put shortly: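 Read-out: presence or absence of somite malformation in 120 hpf larvae, gain-of-signal relative to DMSO baseline. Embryos lacked chorion (pronase, 4 hpf) and were exposed statically from 6 hpf at 28C; dead larvae not scored.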

Assay [3] can be described thus: Tanguay_ZF_120hpf_PFIN_legacy: (Legacy) Oregon State University Tanguay Lab 120 Hour Post-fertilization zebrafish Assay for Pectoral Fin Malformation (AID 2283648).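 Further: each larva judged yes or no for fin defect by brightfield with dead larvae skipped.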 Put shortly:
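Pectoral fin malformation was recorded as a binary endpoint at 120 hpf in wild-type Tropical 5D larvae, which had been dechorionated and exposed statically from 6 hpf at 28C in 0.64% DMSO. Dead embryos were excluded.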

The nature of assay [4]: Tanguay_ZF_120hpf_PIG_legacy: (Legacy) Oregon State University Tanguay Lab 120 Hour Post-fertilization zebrafish Assay for Pigmentation Malformation (AID 2283650). Put shortly:
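Pigment malformation recorded as a binary call at 120 hpf in zebrafish (Tropical 5D) exposed singly from 6 hpf after pronase dechorionation. Static, sealed, 28C exposure, 0.64% DMSO; mortality excludes scoring; positive-direction fit against DMSO.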

Assay [5] can be described thus: Tanguay_ZF_120hpf_CIRC_legacy: (Legacy) Oregon State University Tanguay Lab 120 Hour Post-fertilization zebrafish Assay for Circulatory Malformation (AID 2283651). Put shortly: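 Static exposure, 6–120 hpf, 28C, sealed and dark; one dechorionated 5D embryo/well; DMSO 0.64% v/v final. Binary circulation endpoint by brightfield; dead embryos not scored.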
A short description of assay [6]: Tanguay_ZF_120hpf_SWIM_legacy: (Legacy) Oregon State University Tanguay Lab 120 Hour Post-fertilization zebrafish Assay for Swim Bladder Malformation (AID 2283654).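 Further: swim bladder malformation in each larva scored yes or no under brightfield.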 A digest of the protocol: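 Scoring is binary for swim bladder defects at 120 hpf, by brightfield inspection of zebrafish larvae. Embryos were exposed singly from 6 hpf after pronase dechorionation, at 28C with 0.64% DMSO; mortality excluded scoring.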

Assay [7] in a line: Tanguay_ZF_120hpf_TRUN_legacy: (Legacy) Oregon State University Tanguay Lab 120 Hour Post-fertilization zebrafish Assay for Truncated Body (AID 2283655). A digest of the protocol:
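Truncated body is recorded as a binary endpoint at 120 hpf by brightfield imaging of wild-type 5D larvae. Exposure runs statically from 6 hpf at 28C with 0.64% DMSO; embryos dying earlier are not scored.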

The nature of assay [8]: Tanguay_ZF_120hpf_NC_legacy: (Legacy) Oregon State University Tanguay Lab 120 Hour Post-fertilization zebrafish Assay for Notochord and Tail Malformation (AID 2283656). Put shortly: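 Binary notochord-distortion calls, made by brightfield inspection, form the read-out; activity is fitted in the positive direction against DMSO. Exposure ran statically from 6 to 120 hpf at 28C with 0.64% DMSO.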

Assay [9] in a line: Tanguay_ZF_120hpf_TR_legacy: (Legacy) Oregon State University Tanguay Lab 120 Hour Post-fertilization zebrafish Assay for Touch Response (AID 2283667). Put shortly:
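Binary touch-response endpoint in larvae at 120 hpf after static waterborne exposure from embryo stage (28°C, 0.64% DMSO vehicle, 5 uM trimethyltin chloride as positive control); embryos dead at 24 or 120 hpf excluded; fitted as gain versus DMSO.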

The nature of assay [10]: STM_H9_OrnithineISnorm_perc: Stemina devTOX quickPredict H9 human embryonic stem cell (hESC)-based Assay for Ornithine (ORN) Metabolite Biomarker, Normalized (AID 2283712; active means hit-call score of the fitted dose curve at least 0.9, where 1 is the maximum; inactive means score below 0.9;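 further: ornithine released into spent medium during last day measured by mass spectrometry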). A digest of the protocol:
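UPLC-HRMS readout: endogenous ornithine EIC area / 13C-ORN internal standard, then % of 0.1% DMSO median. H9 hESCs (pluripotent), 72h exposure, re-dosed with fresh media q24h; last 24-h spent media, deproteinized in 40% acetonitrile.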

Assay [11] can be described thus: STM_H9_CystineISnorm_perc: Stemina devTOX quickPredict H9 human embryonic stem cell (hESC)-based Assay for Cystine (CYSS) Metabolite Biomarker, Normalized (AID 2283713; active means hit-call score of the fitted dose curve at least 0.9, where 1 is the maximum; inactive means score below 0.9). A digest of the protocol: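 UPLC-HRMS read-out: endogenous cystine peak area in spent medium, normalized to isotope-labeled internal standard and to median of 0.1% DMSO controls. Pluripotent H9 cells, 72h exposure, daily medium/compound replenishment; medium from last 24h sampled.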

Assay [12] in a line: STM_H9_OrnCyssISnorm_ratio: Stemina devTOX quickPredict H9 human embryonic stem cell (hESC)-based Assay for Ornithine (ORN):Cystine (CYSS) Ratio (AID 2283714). Put shortly:
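Ratio of internal-standard-normalized ornithine to cystine, measured by UPLC-HRMS in spent media from the last 24 h. H9 cells kept pluripotent, dosed 72 h with daily media and compound renewal; DMSO 0.1% serves as baseline.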

A short description of assay [13]: Tanguay_ZF_120hpf_ActivityScore_legacy: (Legacy) Oregon State University Tanguay Lab 120 Hour Post-fertilization zebrafish Assay Score for Activity (AID 2283742).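 On AC50: dechorionated Tropical 5D wild-type zebrafish embryos held singly per well.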 A digest of the protocol:
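Binary scoring of mortality and morphology by brightfield at 24 and 120 hpf, summarised into one activity score from 18 components relative to DMSO. Wild-type Tropical 5D zebrafish, chorion removed at 4 hpf, static exposure 6–120 hpf, 28 °C.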

Read-out in assay [14]: kallikrein-3 (KLK3), KLK3 (gene 354)
The assay is described as follows: LTEA_HepaRG_KLK3: Life Technologies and Expression Analysis (LTEA) Assay for kallikrein-3 (KLK3) using HepaRG (AID 2283652; active means hit-call score of the fitted dose curve at least 0.9, where 1 is the maximum; inactive means score below 0.9). The settings on record: mRNA level, 48 h; actives raise or lower the signal. A digest of the protocol: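 KLK3 transcript levels were measured by TaqMan qRT-PCR with normalisation to three housekeeping genes. HepaRG cultures received chemicals for 48 h at up to 100 uM (half-log, 8 points, 0.5% DMSO vehicle), fitted in both directions against DMSO.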

Read-out in assay [15]: solute carrier (SLC22A6), SLC22A6 (gene 9356)
The assay is described as follows: LTEA_HepaRG_SLC22A6: Life Technologies and Expression Analysis (LTEA) Assay for solute carrier (SLC22A6) using HepaRG (AID 2283653; active means hit-call score of the fitted dose curve at least 0.9, where 1 is the maximum; inactive means score below 0.9). The settings on record: mRNA level, 48 h; actives raise or lower the signal. Put shortly: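 Read-out is SLC22A6 transcript level by qRT-PCR, normalised to three housekeeping genes and fitted for gain or loss relative to 0.5% DMSO vehicle. Human HepaRG cells received chemicals at up to 100 uM for 48 h.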

Read-out in assay [16]: solute carrier (SLC10A1), SLC10A1 (gene 6554)
The assay is described as follows: LTEA_HepaRG_SLC10A1: Life Technologies and Expression Analysis (LTEA) Assay for solute carrier (SLC10A1) using HepaRG (AID 2283657; active means hit-call score of the fitted dose curve at least 0.9, where 1 is the maximum; inactive means score below 0.9). The settings on record: mRNA level, 48 h; actives raise or lower the signal. Put shortly: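 SLC10A1 transcript measured by TaqMan qRT-PCR, housekeeping-normalised, after 48 h chemical treatment of human HepaRG cells. Eight concentrations (half-log, max 100 uM, 0.5% DMSO vehicle) in duplicate; fitted bidirectionally against DMSO baseline.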

Read-out in assay [17]: matrix metalloproteinase-1 (MMP1), MMP1 (gene 4312)
The assay is described as follows: LTEA_HepaRG_MMP1: Life Technologies and Expression Analysis (LTEA) Assay for matrix metalloproteinase-1 (MMP1) using HepaRG (AID 2283658; active means hit-call score of the fitted dose curve at least 0.9, where 1 is the maximum; inactive means score below 0.9). The settings on record: mRNA level, 48 h; actives raise or lower the signal. Put shortly:
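HepaRG, ~100,000 cells/well, 48 h pre-culture; serum-free induction medium; test chemical 8 conc (max 100 uM, half-log), duplicate, 48 h; 0.5% DMSO; qRT-PCR MMP1, housekeeping-normalized; gain/loss fit vs DMSO.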

Read-out in assay [18]: Cytochrome P450 (CYP24A1_1), CYP24A1 (gene 1591)
The assay is described as follows: LTEA_HepaRG_CYP24A1_1: Life Technologies and Expression Analysis (LTEA) Assay for Cytochrome P450 (CYP24A1_1) using HepaRG (AID 2283671; active means hit-call score of the fitted dose curve at least 0.9, where 1 is the maximum; inactive means score below 0.9). The settings on record: mRNA level, 48 h; actives raise or lower the signal. Put shortly:
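Differentiated human HepaRG cells were exposed in duplicate for 48 h in serum-free induction medium to eight concentrations (top 100 uM, half-log steps, 0.5% DMSO). CYP24A1 mRNA was quantified by TaqMan qRT-PCR, normalized to ACTB, GAPDH and POLR2A, and fitted bidirectionally versus DMSO.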

Assay [19] in a line: CCTE_Padilla_ZF_144hpf_TERATOSCORE: (Legacy) CCTE's 144 Hour Post-fertilization zebrafish Assay Teratoscore, Padilla Lab (AID 2283679; active means hit-call score of the fitted dose curve at least 0.9, where 1 is the maximum; inactive means score below 0.9;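 on AC50: zebrafish embryos with chorions exposed by immersion from 6-8 hpf to 5 dpf with daily renewal; teratogenicity score from eye scoring of death hatching and malformations at 144 hpf; higher score means more developmental defects relative to DMSO baseline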). A digest of the protocol: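 Larvae scored by eye at 144 hpf for death, hatching and malformations after a day in clean Hanks'. Before that, daily-renewed exposure at 80 uM (0.4% DMSO, 26C) from roughly 6-8 hpf through 5 dpf, 4 embryos per chemical.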

In the case of `CCCCCCCCCCCCOC(=O)c1cc(O)c(O)c(O)c1`, the half-maximal activity concentration (AC50) in [1] is 1.05 µM (active).

`CCc1cccc(CC)c1N(COC)C(=O)CS(=O)(=O)O`: the molecule was called inactive in [1].

With `CN(Cc1cnc2nc(N)nc(N)c2n1)c1ccc(C(=O)N[C@@H](CCC(=O)O)C(=O)O)cc1`, the molecule was classed as inactive in assay [2], in [3], in assay [4], in assay [5], in assay [6] and in assay [7]. Moreover, the molecule was called inactive in assay [8], in [9] and in assay [13]. In addition, the half-maximal activity concentration (AC50) in [1] is 9.76 µM (active); in assay [10], 0.0773 µM (active); in assay [11] it was 0.0873 µM (active); in assay [12] it was 0.0863 µM (active).

`CCCCC=O`: the molecule was classed as inactive in assay [2], in assay [3], in [5], in assay [14], in [15] and in assay [6]. Further, the molecule was called inactive in [7], in [8], in [16], in assay [17], in [9] and in assay [18]. For the same molecule, in assay [13], the outcome was inactive. Also, the AC50 in assay [19] was 105 µM (active).

For the molecule `O=C1OC2(c3ccccc31)c1cc(I)c(O)c(I)c1Oc1c2cc(I)c(O)c1I`, the AC50 in assay [1] was 16 µM (active).

Turning to `CCCCCCCCCCCC`, in [1], the AC50 was 43.8 µM (active).

As for `OCC(CO)(CBr)CBr`, the outcome in [2], in assay [3], in assay [4], in assay [5], in assay [6] and in [7] was inactive. Further, the molecule was called inactive in assay [8], in assay [9], in [10], in assay [11], in [12] and in [13].

On to `NC(=NCCCCCCN=C(N)/N=C(\N)Nc1ccc(Cl)cc1)/N=C(\N)Nc1ccc(Cl)cc1`, for which the molecule was called inactive in assay [1].

Take `CCC(C)c1ccccc1O` (configuration not stated): the outcome in assay [2], in assay [3], in [4], in [6], in [7] and in [8] was inactive. Further, the molecule was called inactive in assay [9] and in assay [13].

Regarding `CCCCCCCCCCCCCCC`, the molecule was classed as inactive in assay [2], in [3], in [5], in [6], in assay [7] and in [8]. Besides, in assay [13], the molecule was called inactive.

Regarding `CCCCCCCCCCCCOS(=O)(=O)O`, the molecule was called inactive in assay [2], in [3], in assay [4], in assay [5], in [6] and in assay [7]. Besides, the molecule was called inactive in [9] and in assay [19]. Also, the AC50 in assay [13] is 11 µM (active).

`CCCCC(CC)C(=O)O` (configuration not stated): the call in assay [3], in [4], in assay [8], in assay [9], in assay [11] and in assay [12] was inactive. Also, the outcome in assay [13] was inactive. For the same molecule, in [10], the AC50 was 0.134 µM (active).

`O=C(c1ccccc1)c1ccccc1`: the molecule was classed as inactive in assay [2], in [3], in assay [4], in [5], in [6] and in [7]. The result in assay [8], in [9], in [12] and in assay [13] was inactive. For the same molecule, the concentration at half-maximal activity (AC50) in [19] is 15.1 µM (active).
